Assay results taken from PubChem BioAssay (NCATS).
Inconclusive results are not listed. Entries that show only a call come without a potency. Calls of active or inactive are those of the source. The call rests on the fitted dose curve; in most records, active means well fitted curve in the direction sought with a large enough effect; inconclusive means small, poorly fitted or top-dose-only effect, or another doubt; inactive means no such curve, though single readings can be large; an effect the other way counts as inactive or inconclusive.

How the values were obtained:
7G8 = assay: qHTS profiling for inhibitors of Plasmodium falciparum proliferation (AID 504749); further: nearly all actives have a fitted effect of over 60% in size; conditions: P. falciparum in erythrocytes, SYBR Green DNA, 72 h; series mostly up to 28.7 µM
Summary of the method: (§1)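 Quantitative HTS: compounds pinned into medium, infected erythrocytes added (0.3% parasitemia, 2.5% hematocrit), 72 h culture at 37 C under 5% CO2. Saponin/Triton lysis with SYBR Green I, overnight RT, then fluorescence read.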

ATS95 = assay: as above; conditions: P. falciparum in erythrocytes, SYBR Green DNA, 72 h; series mostly up to 28.7 µM
Summary of the method: as §1

CP203 = assay: as above; conditions: P. falciparum in erythrocytes, SYBR Green DNA, 72 h; series mostly up to 28.7 µM
Summary of the method: as §1

CP247 = assay: as above; conditions: P. falciparum in erythrocytes, SYBR Green DNA, 72 h; series mostly up to 28.7 µM
Summary of the method: as §1

CP260 = assay: as above; conditions: P. falciparum in erythrocytes, SYBR Green DNA, 72 h; series mostly up to 28.7 µM
Summary of the method: as §1

CP268 = assay: as above; conditions: P. falciparum in erythrocytes, SYBR Green DNA, 72 h; series mostly up to 28.7 µM
Summary of the method: as §1

CP291 = assay: as above; conditions: P. falciparum in erythrocytes, SYBR Green DNA, 72 h; series mostly up to 28.7 µM
Summary of the method: as §1

CP325 = assay: as above; conditions: P. falciparum in erythrocytes, SYBR Green DNA, 72 h; series mostly up to 28.7 µM
Summary of the method: as §1

CP335 = assay: as above; conditions: P. falciparum in erythrocytes, SYBR Green DNA, 72 h; series mostly up to 28.7 µM
Summary of the method: as §1

DIV14 = assay: as above; conditions: P. falciparum in erythrocytes, SYBR Green DNA, 72 h; series mostly up to 28.7 µM
Summary of the method: as §1

DIV17 = assay: as above; conditions: P. falciparum in erythrocytes, SYBR Green DNA, 72 h; series mostly up to 28.7 µM
Summary of the method: as §1

GB4 = assay: as above; conditions: P. falciparum in erythrocytes, SYBR Green DNA, 72 h; series mostly up to 28.7 µM
Summary of the method: as §1

ICS = assay: as above; conditions: P. falciparum in erythrocytes, SYBR Green DNA, 72 h; series mostly up to 28.7 µM
Summary of the method: as §1

P93_24 = assay: as above; conditions: P. falciparum in erythrocytes, SYBR Green DNA, 72 h; series mostly up to 28.7 µM
Summary of the method: as §1

PC26 = assay: as above; conditions: P. falciparum in erythrocytes, SYBR Green DNA, 72 h; series mostly up to 28.7 µM
Summary of the method: as §1

PC49 = assay: as above; conditions: P. falciparum in erythrocytes, SYBR Green DNA, 72 h; series mostly up to 28.7 µM
Summary of the method: as §1

[1] = S16 Schwann cell PMP22 intronic element firefly luciferase assay (AID 624032); further: nearly all actives have a fitted effect of over 30% in size
Summary of the method: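 Rat S16 Schwann cells stably carrying a PMP22 intronic element-driven Fluc reporter were seeded overnight, then exposed to compounds for 24 h at 37 °C. Luminescence was normalized to PTC124 (positive control) and DMSO (0% activity).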

CP215 = assay: qHTS profiling for inhibitors of Plasmodium falciparum proliferation (AID 504749); further: nearly all actives have a fitted effect of over 60% in size; conditions: P. falciparum in erythrocytes, SYBR Green DNA, 72 h; series mostly up to 28.7 µM
Summary of the method: as §1

CP266 = assay: as above; conditions: P. falciparum in erythrocytes, SYBR Green DNA, 72 h; series mostly up to 28.7 µM
Summary of the method: as §1

CP297 = assay: as above; conditions: P. falciparum in erythrocytes, SYBR Green DNA, 72 h; series mostly up to 28.7 µM
Summary of the method: as §1
Potency means the concentration at half of the fitted maximal effect.

Structure (SMILES)	Potency (7G8)	Potency (ATS95)	Potency (CP203)	Potency (CP247)	Potency (CP260)	Potency (CP268)	Potency (CP291)	Potency (CP325)	Potency (CP335)	Potency (DIV14)	Potency (DIV17)	Potency (GB4)	Potency (ICS)	Potency (P93_24)	Potency (PC26)	Potency (PC49)	Potency [1]	Potency (CP215)	Potency (CP266)	Potency (CP297)
Nc1ncn(C2C[C@H](O)[C@@H](CO)O2)c(=O)n1 (some centres undefined)	inactive	inactive	inactive	inactive	inactive	inactive	inactive	inactive	inactive	inactive	inactive	inactive	inactive	inactive	inactive	inactive				
Cc1ccc(/C=C2/C(=O)C3(C)CCC2C3(C)C)cc1 (centres undefined)	inactive	inactive	inactive	inactive	inactive	inactive	inactive	inactive		inactive	inactive	inactive	inactive	inactive	inactive	inactive	inactive	inactive	inactive	
CO[C@H]1C[C@@H]2CC[C@@H](C)[C@@](O)(O2)C(=O)C(=O)N2CCCC[C@H]2C(=O)O[C@H]([C@H](C)C[C@@H]2CC[C@@H](O)[C@H](OC)C2)CC(=O)[C@H](C)/C=C(\C)[C@@H](O)[C@@H](OC)C(=O)[C@H](C)C[C@H](C)/C=C/C=C/C=C/1C	1000 nM (active)	3980 nM (active)	1690 nM (active)	3550 nM (active)	4470 nM (active)	4780 nM (active)	4260 nM (active)	5360 nM (active)	1900 nM (active)	1690 nM (active)	1690 nM (active)	1690 nM (active)	501 nM (active)	2000 nM (active)	1510 nM (active)	10000 nM (active)	inactive	1690 nM (active)		4260 nM (active)
Cc1onc(-c2c(F)cccc2Cl)c1C(=O)NC1C(=O)N2C1SC(C)(C)C2C(=O)O (centres undefined)	inactive	inactive	inactive	inactive	inactive	inactive	inactive	inactive	inactive	inactive	inactive	inactive	inactive	inactive	inactive	inactive	inactive	inactive	inactive	inactive
NCCCCC(N)C(=O)O (centres undefined)	inactive	inactive	inactive	inactive	inactive	inactive	inactive	inactive	inactive	inactive	inactive	inactive	inactive	inactive		inactive	inactive	inactive	inactive	
CC(CCC(=O)O)C1CCC2C3C(=O)C[C@@H]4CC(=O)CC[C@@]4(C)C3CC(=O)[C@]12C (some centres undefined)	inactive	inactive	inactive	inactive	inactive	inactive	inactive	inactive				inactive	inactive	inactive	inactive	inactive	inactive	inactive	inactive	inactive
C=C1NC(=O)c2cc(CN(C)c3ccc(C(=O)N[C@@H](CCC(=O)O)C(=O)O)s3)ccc2N1	inactive	inactive	inactive	inactive	inactive	inactive		inactive	inactive		inactive					inactive	5.7 nM (active)	inactive	inactive	
C/C(=C(/CCO)SS/C(CCO)=C(\C)N(C=O)Cc1cnc(C)nc1N)N(C=O)Cc1cnc(C)nc1N	inactive	inactive	inactive			inactive	inactive	inactive	inactive	inactive	inactive	inactive	inactive	inactive	inactive	inactive	inactive	inactive	inactive	inactive
CCCCC(=O)O[C@]1(C(=O)CO)CCC2C3CCC4=CC(=O)CCC4(C)C3C(O)CC21C (some centres undefined)	12600 nM (active)	inactive	inactive	inactive		inactive	inactive	inactive	inactive	inactive	inactive	inactive		inactive	inactive	inactive	inactive	inactive	inactive	inactive
NC(=O)c1ncn(C2OC(CO)C(O)C2O)c1N (centres undefined)	inactive	inactive	inactive	inactive	inactive	inactive	inactive	inactive		inactive	inactive	inactive	inactive	inactive	inactive	inactive	inactive	inactive	inactive	inactive
O=C(O)C(O)c1ccccc1 (centres undefined)	inactive	inactive	inactive	inactive	inactive	inactive	inactive	inactive	inactive	inactive	inactive	inactive	inactive	inactive	inactive	inactive	inactive	inactive	inactive	inactive
CC1(C(=O)O)CCC2(C)CCC3(C)C(=CC(=O)C4C5(C)CCC(O)C(C)(C)C5CCC43C)C2C1 (centres undefined)	inactive	inactive	inactive	inactive	inactive	inactive	inactive	inactive	inactive	inactive		inactive	inactive	inactive	inactive	inactive	inactive	inactive		inactive
